Assay results from PubChem BioAssay (NCATS).
Inconclusive results are not listed. A call without a number means that no potency is given here. Activity calls are given as the source filed them. Unless noted, calls follow the shape of the dose curve; as a rule, active = well fitted curve in the direction sought with a large enough effect; inconclusive = small, poorly fitted or top-dose-only effect, or another doubt; inactive = no such curve, though single readings can be large; an effect the other way counts as inactive or inconclusive.

How the values were obtained:
[1] = molecular target: Cytochrome P450 3A4 (Homo sapiens) (UniProt P08684); experiment: qHTS Assay for Activators of Cytochrome P450 3A4 (AID 885); also: nearly all actives have a fitted effect of over 65% in size
Method in brief: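 Quantitative HTS format: compounds preincubated with 20nM human CYP3A4 and Luciferin-PPXE substrate at KM, reaction started by NADPH regeneration, stopped after 60 min, luciferase luminescence read 20 min later.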

[2] = Confirmation and Secondary Assay for Modulators of Hemoglobin Beta Chain Splicing at IVS2 654 locus (AID 910);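 also: HeLa cells stably carrying EGFP split by mutant beta-globin IVS2-654 intron; per-well total GFP intensity by laser scanning cytometry after 2-day treatment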
Method in brief: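 Readout: per-well total peak green fluorescence (488 nm ex, 500–520 nm em) from objects 5–250 µm, reflecting correct splicing of an EGFP-654 reporter. Compounds were applied for 2 days at 37 °C to overnight-plated HeLa EGFP-654 cells; controls were DMSO and 500 nM IVS2-654 PNA.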

[3] = Confirmation and Secondary Assay for Modulators of Hemoglobin Beta Chain Splicing at IVS2 705 locus (AID 930);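 also: HeLa cells stably expressing the EGFP-705 splicing reporter; GFP fluorescence per well restored by corrected splicing of the IVS2-705 intron in EGFP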
Method in brief: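 Secondary splice-site specificity test uses HeLa expressing CMV-driven EGFP interrupted by IVS2-705; cells were treated 2 days at 37C with 500 nM antisense PNA as positive control.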

[4] = qHTS Assay for Lipid Storage Modulators (AID 1519; calls by dose curve); settings: Drosophila S3 cells, BODIPY lipid droplet/cell ratio, laser cytometry, cells loaded with oleic acid; for activity change, negative = inhibition: at 57.5 µM (top of the series)
Method in brief: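 Cells seeded at 5,000 per well were treated with compounds over a concentration series and loaded with oleic acid (400 uM, as added). Lipid droplet fluorescence (488 nm excitation, 500-530 nm channel) was read by laser-scanning cytometry and normalized to 20 uM Triacsin C.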

[5] = molecular target: Ubiquitin carboxyl-terminal hydrolase 1 (Homo sapiens) (UniProt O94782); experiment: Inhibitors of USP1/UAF1: Pilot qHTS (AID 504865);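 also: rhodamine fluorescence freed from ubiquitin-rhodamine substrate followed over time; top concentration of the series differs between compounds; nearly all actives have a fitted effect of over 35% in size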
Method in brief: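 Enzyme-free wells gave the negative control, while test wells held 1nM USP1/UAF1 preincubated with compound for 15 min at room temperature. Ub-Rho at 150nM final started the reaction, and fluorescence at 480/540 nm was recorded kinetically.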

[6] = measured here: cell count channel max response
[7] = measured here: lipid channel max response

Cytochrome P450 3A4 (Homo sapiens), sequence (P08684 whole entry, looked up): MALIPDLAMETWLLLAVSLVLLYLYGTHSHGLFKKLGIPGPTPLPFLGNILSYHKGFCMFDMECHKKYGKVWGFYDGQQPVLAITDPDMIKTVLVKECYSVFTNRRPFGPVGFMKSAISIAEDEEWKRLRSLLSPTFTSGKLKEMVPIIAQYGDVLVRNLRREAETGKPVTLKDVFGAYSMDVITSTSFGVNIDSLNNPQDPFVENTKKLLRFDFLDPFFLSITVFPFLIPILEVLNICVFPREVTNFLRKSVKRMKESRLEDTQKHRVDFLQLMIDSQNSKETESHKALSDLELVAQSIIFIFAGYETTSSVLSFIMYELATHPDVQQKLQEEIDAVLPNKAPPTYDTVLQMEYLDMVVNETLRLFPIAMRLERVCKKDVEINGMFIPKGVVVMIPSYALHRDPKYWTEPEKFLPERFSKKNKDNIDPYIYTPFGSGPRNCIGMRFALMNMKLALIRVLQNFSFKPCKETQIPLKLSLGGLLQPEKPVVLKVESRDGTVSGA
Ubiquitin carboxyl-terminal hydrolase 1 (Homo sapiens), sequence (O94782 whole entry, looked up): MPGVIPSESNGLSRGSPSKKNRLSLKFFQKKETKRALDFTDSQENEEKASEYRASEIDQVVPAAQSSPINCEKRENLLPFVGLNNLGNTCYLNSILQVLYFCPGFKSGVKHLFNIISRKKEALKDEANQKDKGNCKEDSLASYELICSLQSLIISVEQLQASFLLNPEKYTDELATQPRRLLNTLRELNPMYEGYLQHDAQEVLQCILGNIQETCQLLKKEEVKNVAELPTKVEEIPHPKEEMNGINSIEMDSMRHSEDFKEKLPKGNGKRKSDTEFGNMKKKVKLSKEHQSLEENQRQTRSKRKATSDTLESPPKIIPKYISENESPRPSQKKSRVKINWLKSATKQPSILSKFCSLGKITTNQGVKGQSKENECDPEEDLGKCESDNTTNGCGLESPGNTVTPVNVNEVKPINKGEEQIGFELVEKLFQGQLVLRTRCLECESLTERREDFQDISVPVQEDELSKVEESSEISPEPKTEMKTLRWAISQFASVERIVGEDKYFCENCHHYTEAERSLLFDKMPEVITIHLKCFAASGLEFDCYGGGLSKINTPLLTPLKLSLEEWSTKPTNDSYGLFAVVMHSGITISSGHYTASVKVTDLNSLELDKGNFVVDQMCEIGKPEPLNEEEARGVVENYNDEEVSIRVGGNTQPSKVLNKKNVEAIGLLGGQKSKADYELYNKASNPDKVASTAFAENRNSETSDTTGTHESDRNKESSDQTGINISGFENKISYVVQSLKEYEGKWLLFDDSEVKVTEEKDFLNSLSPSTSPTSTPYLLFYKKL

Row | SMILES | Potency [1] | Potency [2] | Potency [3] | activity change, negative = inhibition [4] | max response [4, 6] [%] | max response [4, 7] [%] | Potency [5]
1 | CC(=O)OC1CC2C(C)(C)C(O)C=C[C@@]2(C)C2CC[C@@]3(C)C(c4ccoc4)OC(=O)C4OC43[C@]12C (stereo partly drawn) | inactive | inactive | inactive | 8.59% (inactive) | 21.3 | 29.9 | inactive
2 | C[C@H]1C[C@]2(O[C@@H]2C)C(=O)O[C@@H]2CCN(C)C/C=C(/COC(=O)[C@]1(C)O)C2=O | inactive | – | – | -0.98% (inactive) | -19.3 | -21.3 | inactive
3 | CC12CCC3C(=CCc4cc(O)ccc43)C1CCC2=O (stereo not drawn) | inactive | inactive | inactive | 5.72% (inactive) | -12.9 | -6.28 | inactive
4 | COc1ccc(-c2oc3cc(O[C@@H]4OC(CO)C(O)C(O)C4O)c(OC)c(O)c3c(=O)c2OC)cc1O (stereo partly drawn) | inactive | inactive | inactive | 2.95% (inactive) | -7.2 | -6.13 | inactive
5 | CCOC(=O)c1c(C)cc(O)c(C=O)c1O | inactive | inactive | inactive | 7.6% (inactive) | -4.41 | 3.24 | inactive
6 | C=CC(C1=CC(=O)C=CC1=O)c1ccccc1 (stereo not drawn) | inactive | inactive | inactive | 7.07% (inactive) | 8.2 | 16.8 | inactive
7 | COc1ccc(/C=C/C(=O)c2ccc(O)cc2O)cc1OC | inactive | inactive | inactive | -12.3% (inactive) | -8.55 | -18.6 | inactive
8 | Nc1ccn([C@@H]2O[C@H](CO)[C@@H](OP(=O)(O)O)[C@H]2O)c(=O)n1 | inactive | – | – | 4.4% (inactive) | 7.76 | 8.34 | inactive
9 | CC1(C)CC23C(=O)CCC(O)C2(C)CCC13 (stereo not drawn) | inactive | inactive | inactive | 0.112% (inactive) | 8.4 | 10.8 | inactive
10 | Oc1ccc2c(c1)OC(c1ccc(O)c(O)c1)C(O)C2 (stereo not drawn) | inactive | inactive | inactive | 6.52% (inactive) | -5.73 | 1.34 | inactive
11 | CC(C)=CCc1c(O)cc2oc(C)cc(=O)c2c1O | inactive | inactive | inactive | 2.12% (inactive) | -3.81 | -0.981 | inactive
12 | COc1cc(O)c(C)c(O)c1 | inactive | inactive | inactive | 1.69% (inactive) | 3.91 | 5.62 | inactive
13 | COc1c(O)cc2c(-c3ccccc3)cc(=O)oc2c1OC | inactive | inactive | inactive | 5.27% (inactive) | 6.33 | 14.2 | inactive
14 | O=C(/C=C/c1ccccc1)OC1CC(O)C2(O)C=CO[C@@H](OC3OC(CO)C(O)C(O)C3O)C12 (stereo partly drawn) | inactive | inactive | inactive | 3.28% (inactive) | -10.8 | 7.13 | inactive
15 | COc1cc(OC)c(C(C)=O)c(O)c1C | inactive | inactive | inactive | 17% (inactive) | 5.25 | 27.6 | inactive
16 | CC(Oc1ccccc1)C(=O)NC1C(=O)N2C(C(=O)O)C(C)(C)S[C@@H]12 (stereo partly drawn) | inactive | inactive | inactive | 7.31% (inactive) | 11.7 | 21.7 | inactive
17 | COc1ccc(-c2coc3cc(OC(C)=O)cc(OC(C)=O)c3c2=O)cc1 | inactive | inactive | inactive | -2.95% (inactive) | 3.34 | 2.84 | inactive
18 | O=C(/C=C/c1ccccc1)c1ccc(O)cc1 | inactive | inactive | inactive | 4.07% (inactive) | -2.42 | 2.04 | inactive
19 | CC1(C)CC2C1CCC1(C)OC2(C)CCC1O (stereo not drawn) | inactive | inactive | inactive | 2.02% (inactive) | 12.1 | 15.9 | inactive
20 | O=C(CCc1ccc(O)cc1)c1c(O)cc(O)cc1O[C@H]1OC(CO)C(O)C(O)C1O (stereo partly drawn) | inactive | inactive | inactive | 6.17% (inactive) | 25.3 | 27.2 | inactive
21 | C=C1CCC2C(CC2(C)C)C(=C)CC/C1=N/O (stereo not drawn) | inactive | inactive | inactive | 4.06% (inactive) | 4.09 | 9.2 | inactive
22 | O=c1cc(-c2ccc(O)cc2)oc2cc(O)ccc12 | inactive | inactive | inactive | 10.6% (inactive) | -4.61 | 5.18 | inactive
23 | CO[C@]12CC(COC(=O)c3cncc(Br)c3)CN(C)[C@@H]1Cc1cn(C)c3cccc2c13 (stereo partly drawn) | inactive | inactive | inactive | 10.2% (inactive) | 10.9 | 29 | inactive
24 | CCCCN1CCCCC1C(=O)Nc1c(C)cccc1C (stereo not drawn) | inactive | inactive | inactive | 7.02% (inactive) | 11.8 | 21.2 | inactive
25 | CC(=O)OC1CC2C(C)(C)C(=O)[C@@H]3OC3[C@@]2(C)C2CC[C@]3(C)C(=CC(=O)OC3c3ccoc3)[C@]12C (stereo partly drawn) | inactive | inactive | inactive | 2.11% (inactive) | 18.2 | 25.7 | inactive

Row | SMILES | Potency [1] | Potency [2] | Potency [3] | activity change, negative = inhibition [4] | max response [4, 6] [%] | max response [4, 7] [%] | Potency [5]
26 | COc1cc(-c2oc3cc(O)ccc3c(=O)c2O)ccc1O | inactive | inactive | inactive | -2.65% (inactive) | -22.8 | -26.5 | inactive
27 | Oc1ccc(C2Oc3cc(O)cc(O)c3CC2O)cc1 (stereo not drawn) | inactive | inactive | inactive | 14.6% (inactive) | -6.15 | 20.5 | inactive
28 | CC(=O)OCC(=O)[C@@]1(O)CCC2C3CC[C@H]4CC(O)CC[C@@]4(C)C3C(=O)C[C@]21C (stereo partly drawn) | – | inactive | inactive | 4.69% (inactive) | -0.527 | 6.2 | inactive
29 | O=C(O)C1=CC(O)[C@@H](O)C(O)C1 (stereo partly drawn) | – | inactive | inactive | 3.18% (inactive) | 15.5 | 22.2 | inactive
30 | Nc1nc2c([nH]c(=O)n2C2OC(CO)C(O)C2O)c(=O)[nH]1 (stereo not drawn) | – | inactive | inactive | 1.54% (inactive) | 9.74 | 13.6 | inactive
31 | CCC1OC(=O)C(C)[C@@H](O[C@H]2C[C@@](C)(OC)C(O)C(C)O2)C(C)[C@@H](O[C@@H]2OC(C)CC(N(C)C)C2O)[C@@](C)(O)CC(C)CN(C)C(C)C(O)[C@]1(C)O (stereo partly drawn) | – | inactive | inactive | 0.114% (inactive) | 12.3 | 14.1 | inactive
32 | CC1(C)OC2CC3C4CCC5=CC(=O)C=C[C@@]5(C)[C@]4(F)C(O)C[C@@]3(C)[C@]2(C(=O)CO)O1 (stereo partly drawn) | – | inactive | inactive | -5.31% (inactive) | -0.616 | -3.49 | inactive
33 | C[C@@]12CCC3c4ccc(O)cc4CCC3C1CCC2O (stereo partly drawn) | – | inactive | inactive | -2.04% (inactive) | -0.621 | -0.569 | inactive
34 | COC1C(O)CC(=O)OC(C)C/C=C/C=C/[C@@H](OC2CCC(N(C)C)C(C)O2)C(C)C[C@@H](CC=O)[C@@H]1O[C@H]1OC(C)[C@H](O[C@@H]2C[C@@](C)(O)C(O)C(C)O2)C(N(C)C)C1O (stereo partly drawn) | – | inactive | inactive | 4.53% (inactive) | 15.4 | 26.5 | inactive
35 | COC1C[C@@H](O[C@@H]2C(C)C(=O)OC(C)C(C)[C@H](OC(C)=O)C(C)C(=O)[C@@]3(CO3)CC(C)C(OC3OC(C)CC(N(C)C)[C@H]3OC(C)=O)C2C)OC(C)[C@@H]1OC(C)=O (stereo partly drawn) | – | inactive | inactive | 6.97% (inactive) | 18.9 | 24.4 | inactive
36 | C[C@]12C=CC(=O)C=C1CCC1C2C(=O)C[C@]2(C)C1CC[C@]2(O)C(=O)CO (stereo partly drawn) | – | inactive | inactive | 8.15% (inactive) | 19.1 | 31.9 | inactive
37 | CC(=O)Oc1ccc2c(c1)CCC1C2CC[C@]2(C)C(=O)CCC12 (stereo partly drawn) | – | inactive | inactive | -6.33% (inactive) | -13.1 | -17.8 | inactive
38 | O=c1[nH]c(=O)n(C2CC(O)C(CO)O2)cc1C(F)(F)F (stereo not drawn) | – | inactive | inactive | 3.87% (inactive) | -2.79 | 3.03 | inactive
39 | CC(=O)OC1C[C@]2(C)[C@@H](CC(O)C3[C@]4(C)CCC(O)C(C)[C@@H]4CC[C@]32C)/C1=C(/CCC=C(C)C)C(=O)O (stereo partly drawn) | – | inactive | inactive | 5.26% (inactive) | 12.3 | 24.1 | inactive
40 | C=C1C[C@@]23C[C@@]1(O)CCC2[C@@]12C=CC(O)[C@](C)(C(=O)O1)C2C3C(=O)O (stereo partly drawn) | – | inactive | inactive | 1.95% (inactive) | 6.93 | 10.6 | inactive
41 | O=C(O)CCC(=O)C(=O)O (tested in a mixture with another compound) | – | inactive | inactive | 3.77% (inactive) | 11.4 | 18.6 | inactive
42 | CC1(C)OC2C[C@](O)(C(N)=O)C[C@H](O)[C@H]2O1 (stereo partly drawn) | – | inactive | inactive | 3.65% (inactive) | 15.6 | 23.7 | inactive
43 | Fc1ccc([C@H]2CCNCC2COc2ccc3c(c2)OCO3)cc1 (stereo partly drawn) | – | inactive | inactive | 12.8% (inactive) | -0.955 | 14.7 | inactive
44 | CC(=O)OC1C(=O)[C@@]2(C)C(O)CC3OC[C@]3(OC(C)=O)C2C(OC(=O)c2ccccc2)[C@]2(O)CC(OC(=O)C(O)C(NC(=O)c3ccccc3)c3ccccc3)C(C)=C1C2(C)C (stereo partly drawn) | – | inactive | inactive | -3.78% (inactive) | 1.34 | -0.503 | inactive
45 | C[C@]12CCC3c4ccc(OS(=O)(=O)O)cc4CCC3C1CCC2=O (stereo partly drawn) | – | inactive | inactive | 9.98% (inactive) | 6.42 | 22.2 | inactive
46 | CC1(C)OC2CC3C4CC(F)C5=CC(=O)CC[C@@]5(C)C4C(O)C[C@@]3(C)[C@]2(C(=O)CO)O1 (stereo partly drawn) | – | inactive | inactive | 4.43% (inactive) | 7.91 | 15.6 | inactive
47 | O=C(O)CCC(=O)OC[C@@H](NC(=O)C(Cl)Cl)C(O)c1ccc([N+](=O)[O-])cc1 (stereo partly drawn) | – | inactive | inactive | 7.24% (inactive) | 16.6 | 25.2 | inactive
48 | NC1(C(=O)O)CCCC1 | – | inactive | inactive | -0.822% (inactive) | 7.47 | 7.88 | inactive
49 | CC(=O)N[C@@H](Cc1c[nH]c2ccccc12)C(=O)O | – | inactive | inactive | 5.86% (inactive) | 17.1 | 24.9 | inactive
50 | CC(=O)OCC(=O)[C@@]12OC(C)(C)OC1CC1C3CC(F)C4=CC(=O)C=C[C@@]4(C)[C@@]3(F)C(O)C[C@]12C (stereo partly drawn) | – | inactive | inactive | 5.49% (inactive) | 3.91 | 12.9 | inactive
